Experiment [1] in a line: qHTS assay to identify small molecule antagonists of the estrogen receptor alpha (ER-alpha) signaling pathway using the BG1 cell line in the presence of 0.1 nM 17-beta-estradiol - cell viability counter screen (AID 1259241). Also: nearly all actives have a fitted effect of over 40% in size. Also: potency is read from the fitted curve at half-maximal effect. A digest of the protocol:
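CellTiter-Fluor read (30 min, 37C) on ER-alpha/ERE-luc VM7Luc4E2 cells; 22 hr compound treatment; agonist 0.1 nM E2 final; same-well multiplex.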

A short description of experiment [2]: qHTS assay to identify small molecule antagonists of the androgen receptor (AR) signaling pathway using the MDA cell line in the presence of 0.5 nM R1881 - cell viability counter screen (AID 1259242). Also: nearly all actives have a fitted effect of over 45% in size. Also: potency is read from the fitted curve at half-maximal effect. A digest of the protocol: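 Concentration-response screen of compounds for toxicity in MDA-kb2 reporter cells: 16 hr at 37C with 0.5 nM R1881, endpoint live-cell protease fluorescence measured in the reporter wells.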
(In general: Quantitative high-throughput screening tests each substance at several concentrations.)

Experiment [3] in a line: qHTS assay to identify small molecule HDAC inhibitors (AID 1259364).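 Also: wild-type HCT-116 cells with endogenous class I/II HDAC activity; top concentration of the series differs between compounds; nearly all actives have a fitted effect of over 45% in size.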 The essentials:
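Screening used wild-type human colon HCT-116 cells incubated overnight, dosed with compounds for 2 hours, and assayed with a homogeneous luminogenic HDAC I/II reagent for 30 minutes at room temperature.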

A short description of experiment [4]: qHTS assay to identify small molecule agonists of the sonic hedgehog signaling (Shh) pathway - cell viability counter screen (AID 1259366). Also: nearly all actives have a fitted effect of over 50% in size. Also: potency is read from the fitted curve at half-maximal effect. The essentials: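 Fluorescence from CellTiter-Fluor reports live cells in this counter screen. NIH/3T3-derived Gli1-Luc reporter cells receive test compounds for 24hr at 37C; reagent goes in at 23hr.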
Experiment [5] is described as follows: qHTS assay to identify small molecule antagonists of the sonic hedgehog signaling (Shh) pathway - cell viability counter screen (AID 1259367). Also: nearly all actives have a fitted effect of over 55% in size. Also: potency is read from the fitted curve at half-maximal effect. A digest of the protocol: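 Tox21 library chemicals were tested on a Gli1-Luc NIH/3T3 clone (2,000 cells/well) stimulated by conditioned medium; viability was quantified as fluorescence from CellTiter-Fluor reagent added at 23 hr.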

A short description of experiment [6]: qHTS assay to identify small molecule agonists of the sonic hedgehog signaling (Shh) pathway (AID 1259368; calls by dose curve;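 also: NIH/3T3-derived 3T3Gli1-Luc cells carrying a stable Gli1-driven firefly luciferase reporter; series mostly up to about 92 µM; nearly all actives have a fitted effect of over 15% in size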). A digest of the protocol:
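Hedgehog pathway agonism scored by increased firefly luciferase luminescence in 3T3Gli1-Luc cells treated 24 hr at 37 C; detection used a 30 min room-temperature reagent incubation.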

A short description of experiment [7]: qHTS assay to identify small molecule HDAC inhibitors - cell viability counter screen (AID 1259365). Also: series mostly up to about 92 µM; nearly all actives have a fitted effect of over 50% in size. A digest of the protocol: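 To flag cytotoxic hits, 1,500 wild-type HCT-116 cells per well, plated the day before, receive test compounds for 2hr at 37 C before CellTiter-Glo reagent and a luminescence read.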
Experiment [8] addresses Estrogen receptor (Homo sapiens) (UniProt P03372). The experiment is described as follows: qHTS assay to identify small molecule antagonists of the estrogen receptor alpha (ER-alpha) signaling pathway using the BG1 cell line in the presence of 0.1 nM 17-beta-estradiol (AID 1259244). Also: nearly all actives have a fitted effect of over 50% in size. Also: potency is read from the fitted curve at half-maximal effect. A digest of the protocol:
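Compounds were tested against 0.1 nM (final) 17beta-estradiol in VM7Luc4E2 cells, which express full-length ER-alpha and an ERE-luciferase reporter; luminescence was recorded following 22 h exposure.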

Experiment [9] is described as follows: qHTS assay to identify small molecule phospholipidosis (PLD) inducers (AID 1259344; active = well fitted curve in the direction sought with a large enough effect; an effect the other way counts as inactive or inconclusive). The essentials: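 Image-based: LipidTOX Red pit count/intensity per well and per cell; HepG2, 24 h compound at 37 C, PFA fixation, Hoechst counterstain.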
Experiment [10] concerns the target Androgen receptor (Homo sapiens) (UniProt P10275). The experiment is described as follows: qHTS assay to identify small molecule antagonists of the androgen receptor (AR) signaling pathway using the MDA cell line in the presence of 0.5 nM R1881 (AID 1259243). Also: nearly all actives have a fitted effect of over 50% in size. Also: potency is read from the fitted curve at half-maximal effect. A digest of the protocol: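 With R1881 held at 0.5 nM (final), compound effects on MMTV-luciferase expression in MDA-kb2 cells were scored by luminescence after a 16 hr, 37C incubation.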

Several values for one entry are separate records, joined by “and”; a condition that tells them apart may be missing. Identical values can stand only once. Records with an inconclusive call do not appear. Some structures have more than one record in an assay (separate samples or runs), and their calls can disagree. Activity calls are given as the source filed them. Unless noted, calls follow the shape of the dose curve; as a rule, active = well fitted curve in the direction sought with a large enough effect in the repeat runs; inconclusive = weak or mixed curves; inactive = no such curve, though single readings can be large; an effect the other way counts as inactive or inconclusive.

Chain of Androgen receptor (Homo sapiens) (P10275 whole entry, looked up): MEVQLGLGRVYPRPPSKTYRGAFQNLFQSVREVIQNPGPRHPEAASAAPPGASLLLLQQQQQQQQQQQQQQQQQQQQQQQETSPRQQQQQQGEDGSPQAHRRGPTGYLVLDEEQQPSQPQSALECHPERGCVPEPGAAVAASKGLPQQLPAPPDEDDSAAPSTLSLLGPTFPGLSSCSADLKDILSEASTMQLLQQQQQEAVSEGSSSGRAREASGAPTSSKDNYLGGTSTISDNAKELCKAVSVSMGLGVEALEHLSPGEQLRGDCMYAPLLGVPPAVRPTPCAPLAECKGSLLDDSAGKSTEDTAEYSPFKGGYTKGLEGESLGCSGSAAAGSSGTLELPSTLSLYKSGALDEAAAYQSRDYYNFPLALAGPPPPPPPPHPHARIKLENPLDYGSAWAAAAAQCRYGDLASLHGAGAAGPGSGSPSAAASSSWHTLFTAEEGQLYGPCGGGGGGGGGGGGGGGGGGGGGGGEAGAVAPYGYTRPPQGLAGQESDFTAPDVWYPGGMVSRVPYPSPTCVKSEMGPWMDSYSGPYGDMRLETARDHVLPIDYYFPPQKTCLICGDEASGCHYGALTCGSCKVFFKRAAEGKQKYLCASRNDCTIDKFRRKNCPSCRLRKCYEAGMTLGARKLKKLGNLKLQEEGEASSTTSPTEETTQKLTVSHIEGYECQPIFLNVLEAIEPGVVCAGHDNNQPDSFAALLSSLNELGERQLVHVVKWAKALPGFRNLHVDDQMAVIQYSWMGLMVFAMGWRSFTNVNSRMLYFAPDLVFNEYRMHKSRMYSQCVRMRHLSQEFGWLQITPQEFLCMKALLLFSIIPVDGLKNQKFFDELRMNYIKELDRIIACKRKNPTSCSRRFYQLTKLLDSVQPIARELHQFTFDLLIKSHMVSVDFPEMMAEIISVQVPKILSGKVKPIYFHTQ
Chain of Estrogen receptor (Homo sapiens) (P03372 whole entry, looked up): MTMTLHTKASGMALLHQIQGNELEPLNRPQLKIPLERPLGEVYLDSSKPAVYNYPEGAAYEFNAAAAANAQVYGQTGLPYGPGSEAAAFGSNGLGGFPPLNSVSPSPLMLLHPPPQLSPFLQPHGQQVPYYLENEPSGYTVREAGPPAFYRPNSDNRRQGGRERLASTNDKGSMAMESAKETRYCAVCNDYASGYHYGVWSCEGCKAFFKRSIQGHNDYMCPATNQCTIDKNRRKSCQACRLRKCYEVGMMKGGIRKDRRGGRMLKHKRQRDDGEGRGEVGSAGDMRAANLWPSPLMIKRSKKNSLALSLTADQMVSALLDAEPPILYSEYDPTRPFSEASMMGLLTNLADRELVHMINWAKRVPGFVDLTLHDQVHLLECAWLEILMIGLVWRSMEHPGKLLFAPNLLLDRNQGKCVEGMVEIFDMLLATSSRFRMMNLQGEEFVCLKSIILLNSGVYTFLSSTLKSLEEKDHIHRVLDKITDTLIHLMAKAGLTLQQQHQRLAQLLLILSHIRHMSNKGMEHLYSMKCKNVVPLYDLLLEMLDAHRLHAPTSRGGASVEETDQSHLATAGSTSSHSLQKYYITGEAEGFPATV

In the case of `CCOP(=O)(OCC)Oc1cc(C)nc(C(C)C)n1`, the Potency result in experiment [1], in [2], in [3], in [4], in experiment [5] and in experiment [6] was “inactive” each time.
`O=[N+]([O-])[O-].[Tl+]`: the Potency entry in [1], in experiment [2], in [3], in experiment [7], in [4] and in experiment [5] was “inactive” each time. Besides, the Potency entry in experiment [6] was “inactive”.
With `C#CC1(O)CCCCC1`, the Potency result in experiment [1], in experiment [2], in [3], in experiment [7], in [4] and in experiment [5] was “inactive” in each case. For the same compound, the Potency result in experiment [6] was “inactive”.
With `O=P(Cl)(Cl)Cl`, the Potency entry in experiment [1], in experiment [2], in experiment [3], in [7], in experiment [4] and in [5] was “inactive” in each case. Further, in [6], the Potency entry was “inactive”.
In the case of `CC(=O)[O-].CC(=O)[O-].CC(=O)[O-].[Cr+3]`, the Potency entry in [1], in experiment [2], in experiment [3], in experiment [7], in experiment [4] and in experiment [6] was “inactive” in each case.
As for `CNC(=O)O/N=C(\C)C(C)S(C)(=O)=O` (stereo unspecified), the Potency result in experiment [1], in experiment [2], in [3], in experiment [7], in experiment [4] and in [6] was “inactive” each time.
`COCCC#N`: the Potency entry in experiment [1], in experiment [2], in experiment [3], in experiment [7], in experiment [4] and in experiment [5] was “inactive” throughout. Also, the Potency result in experiment [6] is “inactive”.
`CCC1COC(Cn2cncn2)(c2ccc(Cl)cc2Cl)O1` (stereo unspecified): the Potency result in experiment [1], in [2], in experiment [3], in [4], in [5] and in experiment [6] was “inactive” in each case.
With `CCN(CC)C(=O)N[C@@H]1C=C2c3cccc4[nH]cc(c34)C[C@@H]2N(C)C1`, the Potency entry in [2], in experiment [8], in [3], in experiment [7], in [4] and in [6] was “inactive” in each case. For the same compound, the call in experiment [9] was inactive.
Consider `ClC1(Cl)C2(Cl)C3(Cl)C4(Cl)C(Cl)(Cl)C5(Cl)C3(Cl)C1(Cl)C5(Cl)C24Cl` (stereo unspecified), for which the Potency entry in experiment [2], in experiment [10], in [8], in [3], in experiment [7] and in experiment [4] was “inactive” in each case. Moreover, the Potency result in experiment [6] was “inactive”.
As to `C[C@@H]1CC2=CC(=O)CC[C@@H]2[C@H]2CC[C@@]3(C)[C@@H](CC[C@]3(C)O)[C@@H]21`, the Potency result in experiment [2], in experiment [10], in experiment [3], in [4], in experiment [5] and in experiment [6] was “inactive” in each case.
On to `O=S(=O)(NS(=O)(=O)C(F)(F)F)C(F)(F)F`, for which the Potency result in experiment [1], in experiment [3], in [7], in [4], in [5] and in [6] was “inactive” throughout.
As for `CC(C)=CC1C(C(=O)OC(C#N)c2cccc(Oc3ccccc3)c2)C1(C)C` (stereo unspecified), the Potency result in experiment [2], in experiment [10], in experiment [3], in experiment [7], in [4] and in experiment [5] was “inactive” in each case. Moreover, in experiment [6], the Potency result is “inactive”.
Regarding `CCC(OC(C)=O)C(CC(C)NC)(c1ccccc1)c1ccccc1` (stereo unspecified), the Potency was 43.6 µM (active) in experiment [2]; 27.5 µM (active) in [10]; 69.2 µM (active) in experiment [8]; 34.7 µM (active) in experiment [4]; 61.6 µM (active) in experiment [5]. Further, the Potency entry in [3], in experiment [7] and in experiment [6] was “inactive” throughout.
As for `O=C1C2(Cl)C3(Cl)C4(Cl)C(Cl)(Cl)C5(Cl)C3(Cl)C1(Cl)C5(Cl)C24Cl` (stereo unspecified), the Potency was 60.1 µM (active) in [2]; “inactive and 65.7 µM (active)” in experiment [10]; 26.9 µM (active) in experiment [4]; 37.9 µM (active) and 58.5 µM (active) in experiment [5]. In addition, the Potency entry in experiment [3], in [7] and in [6] was “inactive” in each case.
As to `CN1CCc2cc(Cl)c(O)cc2[C@H]2c3ccccc3CC[C@@H]21`, the Potency result in experiment [2], in experiment [8], in experiment [3], in [7] and in experiment [6] was “inactive” in each case. In addition, in [9], the call was inactive. The Potency in experiment [4] was 4.73 µM (active); in experiment [5] it was 11.9 µM (active).
Consider `CC#C[C@]1(O)CC[C@H]2[C@@H]3C[C@H](C)C4=CC(=O)CC[C@]4(C)[C@H]3CC[C@@]21C`, for which the Potency result in experiment [2], in [10], in experiment [8], in [3], in [7] and in [4] was “inactive” each time. Besides, the Potency result in [5] and in experiment [6] was “inactive” in each case.
For `[Cl-].[Cl-].[Cl-].[Yb+3]`, the Potency entry in experiment [1], in experiment [2], in experiment [3] and in experiment [6] was “inactive” each time.
Consider `CC(C)N(C(=O)SC/C(Cl)=C/Cl)C(C)C`, for which the Potency result in experiment [2], in experiment [8], in [3], in experiment [7], in experiment [4] and in [5] was “inactive” throughout. Further, the Potency entry in experiment [6] is “inactive”.
Regarding `[F][Sn]([c]1ccccc1)([c]1ccccc1)[c]1ccccc1`, the Potency is 24.3 µM (active) in [1], 2.17 µM (active) in [2], 0.0969 µM (active) in experiment [4] and 0.154 µM (active) in experiment [5]. For the same compound, the Potency entry in [7] and in experiment [6] was “inactive” throughout.
As to `CC(C)N(C(=O)CCl)c1ccccc1`, the Potency entry in experiment [1], in experiment [3], in [7] and in experiment [6] was “inactive” in each case. The Potency in experiment [10] was 19.3 µM (active); in experiment [8], 27.3 µM (active) and 54.5 µM (active); in [4], 68.6 µM (active) and 9.69 µM (active); in experiment [5] it was 30.6 µM (active) and 24.3 µM (active).
`Cc1cnc2c(C(=O)O)c(Cl)ccc2c1`: the Potency result in experiment [1], in experiment [2], in experiment [3], in experiment [4] and in experiment [6] was “inactive” each time.
Turning to `C#CCC1=C(C)C(OC(=O)C2C(C=C(C)C)C2(C)C)CC1=O` (stereo unspecified), the Potency result in [1], in experiment [2], in experiment [3], in experiment [4] and in [6] was “inactive” throughout.
In the case of `CCCCC(CC)COC(=O)c1ccccc1C(=O)OCC(CC)CCCC` (stereo unspecified), the Potency entry in experiment [2], in experiment [8], in [3], in experiment [4] and in experiment [6] was “inactive” throughout. The call in experiment [9] was inactive.
For the compound `Oc1cc(Cl)c(Cl)c(Cl)c1Cl`, the Potency entry in experiment [1], in experiment [3], in [7], in [4] and in [6] was “inactive” in each case. Moreover, in experiment [8], the Potency is 29.9 µM (active).
`O=S1(=O)OCC2C(CO1)C1(Cl)C(Cl)=C(Cl)C2(Cl)C1(Cl)Cl` (stereo unspecified): the Potency result in experiment [1], in experiment [3], in experiment [7], in [5] and in [6] was “inactive” throughout. Further, the Potency in [8] is 54.5 µM (active).
Turning to `COC(=O)C(C)N(C(=O)c1ccco1)c1c(C)cccc1C` (stereo unspecified), the Potency entry in experiment [2], in experiment [8], in [3], in experiment [7], in [4] and in [5] was “inactive” throughout. For the same compound, the Potency entry in experiment [6] is “inactive”.

Values taken from PubChem BioAssay (Tox21).
